The results in this text go back to PubChem BioAssay (NCI).

Compounds without any hit were thinned out: in the full panel of roughly 83,000, 20% have a hit.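 Note: values are percent growth. 100 is the growth of untreated cells, values between 100 and 0 indicate rising inhibition; between -100 and 0 indicates cell death.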 A number with no mark means an inactive call. Active and inactive are the calls of the source. Rule for the calls: active = growth percent below 10; inactive = the rest.

Some test systems named below: NCI-H23 lung; NCI-H226 lung; NCI-H322M lung; HOP-62 NSCLC; NCI-H460 lung; A549/ATCC NSCLC; 786-0 renal; COLO 205 colon; DU-145 prostate; K-562 leukemia; MALME-3M melanoma; MDA-MB-231 breast; RXF 393 renal; SF-268 CNS; SF-539 CNS; UACC-257 melanoma; M14 melanoma; SF-295 CNS.
What all share (experiment): NCI-60 one-dose screen, 48 h (100 = growth as untreated, 0 = no growth, -100 = all killed)
Conditions in all cases: 10 µM unless noted

In the case of `C=CCNCCC#N`, the growth with NCI-H23 lung is 113%; in the assay on NCI-H226 lung it was 92.9%; in the assay with NCI-H322M lung it was 115%; with HOP-62 NSCLC, 105%; with NCI-H460 lung, 111%; with A549/ATCC NSCLC it was 99.2%. Also, the growth was 102% in the assay on 786-0 renal; 116% in the assay on COLO 205 colon; 113% in the assay with DU-145 prostate; 109% in the assay on K-562 leukemia; 114% with MALME-3M melanoma; 119% in the assay with MDA-MB-231 breast. Besides, the growth in the assay on RXF 393 renal is 109%; in the assay on SF-268 CNS it was 112%; in the assay on SF-539 CNS, 107%; in the assay with UACC-257 melanoma, 111%; in the assay with M14 melanoma it was 101%.

`CC(=O)CC(=O)OC/C=C(/C)CCC=C(C)C`: the growth in the assay on NCI-H23 lung was 103%; with NCI-H226 lung, 101%; in the assay with NCI-H322M lung, 118%; in the assay on HOP-62 NSCLC, 107%; in the assay on NCI-H460 lung, 109%; in the assay with A549/ATCC NSCLC it was 105%. Moreover, the growth with 786-0 renal is 104%; in the assay with COLO 205 colon, 109%; with DU-145 prostate, 111%; in the assay on K-562 leukemia, 108%; in the assay on MALME-3M melanoma it was 121%; with MDA-MB-231 breast, 109%. Moreover, the growth with RXF 393 renal was 98%; with SF-268 CNS, 106%; in the assay on SF-539 CNS, 97%; in the assay with UACC-257 melanoma, 106%; in the assay on M14 melanoma, 101%.

As to `COC(=O)[C@H](Cc1cn(C)cn1)NC(=O)[C@H](Cc1c[nH]c2ccccc12)NC(=O)Nc1cc(C(F)(F)F)cc(C(F)(F)F)c1`, the growth with NCI-H23 lung is -72.4% [100 µM] (active); with NCI-H226 lung, -47.9% [100 µM] (active); in the assay with NCI-H322M lung it was -41.9% [100 µM] (active); in the assay on HOP-62 NSCLC, -92% [100 µM] (active); in the assay with NCI-H460 lung, -25.8% [100 µM] (active); with A549/ATCC NSCLC, -50.8% [100 µM] (active). Also, the growth with 786-0 renal is -83.8% [100 µM] (active); in the assay with COLO 205 colon, -77.1% [100 µM] (active); in the assay with DU-145 prostate, -88.1% [100 µM] (active); with K-562 leukemia, -59.3% [100 µM] (active); with MALME-3M melanoma it was -70.2% [100 µM] (active); in the assay on MDA-MB-231 breast, -92.4% [100 µM] (active). Besides, the growth with RXF 393 renal was -81.2% [100 µM] (active); with SF-268 CNS, -79.9% [100 µM] (active); in the assay on SF-539 CNS, -69.1% [100 µM] (active); in the assay on UACC-257 melanoma it was -67.6% [100 µM] (active); with M14 melanoma, -83.8% [100 µM] (active).

Regarding `NCCCOc1cc(Cl)ccc1NC(=O)c1cc2ccccc2cc1OCCCN`, the growth in the assay with NCI-H23 lung is -62.3% (active); in the assay with NCI-H226 lung, -28.9% (active); in the assay with NCI-H322M lung it was -1.29% (active); with HOP-62 NSCLC, -94.3% (active); with NCI-H460 lung it was -91% (active); in the assay on A549/ATCC NSCLC, -93.6% (active). Besides, the growth in the assay with 786-0 renal was -89.2% (active); in the assay with COLO 205 colon it was -88% (active); with DU-145 prostate, -90% (active); with K-562 leukemia it was 0.57% (active); in the assay with MALME-3M melanoma it was -4.21% (active); with MDA-MB-231 breast, -65% (active). For the same compound, the growth was -5.16% (active) in the assay with RXF 393 renal; -73.6% (active) in the assay on SF-268 CNS; -62% (active) in the assay on SF-295 CNS; -88.8% (active) in the assay on SF-539 CNS; -88.5% (active) in the assay on M14 melanoma.

Take `CC(Br)c1nc2ccccc2cc1C(N)=O` (stereo not drawn): the growth is 107% with NCI-H23 lung; 106% in the assay on NCI-H226 lung; 99.9% in the assay with NCI-H322M lung; 101% in the assay on HOP-62 NSCLC; 102% in the assay on NCI-H460 lung; 97% in the assay on A549/ATCC NSCLC. Moreover, the growth in the assay on 786-0 renal is 103%; in the assay with COLO 205 colon, 110%; with DU-145 prostate, 102%; in the assay on K-562 leukemia, 90.9%; with MALME-3M melanoma, 101%; with MDA-MB-231 breast, 118%. Moreover, the growth is 109% with RXF 393 renal; 104% in the assay with SF-268 CNS; 103% with SF-539 CNS; 119% in the assay with UACC-257 melanoma; 109% in the assay with M14 melanoma.

In the case of `NCCCOc1cc2ccccc2cc1C(=O)Nc1ccc(Cl)cc1OC(=O)c1cc2ccccc2cc1OCCCN`, the growth in the assay with NCI-H23 lung is -72.2% (active); in the assay with NCI-H226 lung, -57.6% (active); with NCI-H322M lung it was -69.3% (active); in the assay on HOP-62 NSCLC it was -92.3% (active); in the assay on NCI-H460 lung, -89.7% (active); in the assay on A549/ATCC NSCLC, -94.3% (active). Besides, the growth in the assay with 786-0 renal is -86.2% (active); in the assay with COLO 205 colon, -90.8% (active); with DU-145 prostate, -97% (active); in the assay on K-562 leukemia, -37.5% (active); with MALME-3M melanoma, -70.7% (active); with RXF 393 renal it was -86.4% (active). The growth with SF-268 CNS is -80.5% (active); in the assay on SF-295 CNS, -76.2% (active); in the assay with SF-539 CNS, -89.6% (active); with M14 melanoma, -86.7% (active).

Regarding `CCCCCCC(C(=O)OCC)(C(=O)OCC)C1CCCCCC1`, the growth was 107% in the assay with NCI-H23 lung; 99.6% with NCI-H226 lung; 96.6% in the assay with NCI-H322M lung; 91.9% in the assay on HOP-62 NSCLC; 106% in the assay on NCI-H460 lung; 96% in the assay on A549/ATCC NSCLC. Also, the growth was 115% in the assay with 786-0 renal; 102% in the assay with COLO 205 colon; 120% with DU-145 prostate; 100% in the assay on K-562 leukemia; 108% in the assay on MALME-3M melanoma; 101% with MDA-MB-231 breast. Besides, the growth was 104% with RXF 393 renal; 121% with SF-268 CNS; 105% in the assay with SF-295 CNS; 92.8% with SF-539 CNS; 106% in the assay on M14 melanoma.

For `CCOc1ccc(N(C)c2ccc(/C=C/C3=[N+](C)c4ccccc4C3(C)C)cc2)cc1`, the growth is 4.67% (active) in the assay with NCI-H23 lung; 54.2% with NCI-H226 lung; 57% with NCI-H322M lung; 12.3% in the assay with HOP-62 NSCLC; -50% (active) with NCI-H460 lung; 9.51% (active) with A549/ATCC NSCLC. The growth in the assay with 786-0 renal is 2.71% (active); in the assay with COLO 205 colon, -77% (active); in the assay on DU-145 prostate, -3.68% (active); in the assay on K-562 leukemia, 8.09% (active); with MALME-3M melanoma it was -73.8% (active); in the assay with MDA-MB-231 breast, -56.2% (active). Further, the growth in the assay on RXF 393 renal was 35.8%; in the assay on SF-268 CNS it was -78.9% (active); in the assay on SF-295 CNS it was -2.2% (active); with SF-539 CNS, 30.5%; in the assay on UACC-257 melanoma, -16.4% (active); in the assay on M14 melanoma it was 6.52% (active).

Regarding `NC(CSC(c1ccccc1)(c1ccccc1)c1ccccc1)C(=O)NCC(=O)O` (stereo not drawn), the growth is 86.3% with NCI-H23 lung; 99.6% in the assay with NCI-H226 lung; 47.9% in the assay with NCI-H322M lung; 80% in the assay with HOP-62 NSCLC; 95.2% in the assay on NCI-H460 lung; 86.8% in the assay with A549/ATCC NSCLC. Also, the growth is 71.3% in the assay on 786-0 renal; 16.6% with COLO 205 colon; 111% with DU-145 prostate; 54.2% in the assay on K-562 leukemia; 52.9% in the assay on MALME-3M melanoma; 61.2% with MDA-MB-231 breast. Further, the growth in the assay on RXF 393 renal was 22.6%; with SF-268 CNS it was 67.3%; in the assay on SF-539 CNS it was 21.3%; in the assay on UACC-257 melanoma, 54.9%; with M14 melanoma, 44.6%.
